Structures are written as SMILES. Hit rate of the full screen: of about 53,000 compounds, about 900 (1.7%) showed an effect of 50% or more. The sample holds strong results, similar compounds and a random draw of the others, so the mix is not that of the screen.

The subject of the test is Mycobacterium tuberculosis. As to the kind of experiment: Cornell - Phenotypic assay to identify agents that inhibit growth of Mycobacterium tuberculosis. The test is classed as functional. The settings on record: 10 mM as filed; unlikely as a test dose. Also on record: scale not given: direction of the effect not stated beside the values.
Consider `O=C(Cc1ccncc1)N(CCO)CCSc1ccc(Cl)cc1`, for which the “Percent Effect” value was 12.99%.
For `CN(C)c1nccc(C2CCN(c3ncccn3)CC2)n1` the value was 38.24%; for `COc1ccc(CNC(=O)c2ccc(Br)cn2)cc1`, 8.291%.
For `CC(C)Sc1ccc(C(C)Nc2nc3c(cnn3C)c(=O)[nH]2)cc1` (stereo not given) the value was 64.6%.
Under `CC(NC(=O)NCc1ccccc1)(C(=O)O)c1ccco1` (stereo not given) stands -57.05%.
Turning to `Br.O=C(O)c1csc(NCCc2ccccc2)n1`, the “Percent Effect” value is 71.03%.
As to `Cc1noc(C)c1CN1C[C@H](C)[C@]2(CCN(Cc3cccnc3)C2=O)C1.O=C(O)C(F)(F)F.O=C(O)C(F)(F)F`, the “Percent Effect” value is reported as -5.753%.
Under `c1coc(CNCC2Cn3nncc3CO2)c1` (stereo not given) stands -14.67%; under `Cn1nc(Cl)cc1C(=O)N1CCC(C(=O)c2nc3ccccc3s2)CC1`, -10.64%; under `COc1ccc2[nH]cc(-c3ccnc(N4CCC(C)CC4)n3)c2c1`, 24.84%.
For `COc1ccc(-c2cnc(N)nc2C2CCCNC2)cc1.Cl` (stereo not given) the value was 57.74%; for `Oc1ccccc1-c1n[nH]c(C2CC2)n1`, -27.03%; for `O=C(NCc1ccncc1)N1CC(Cc2ccccc2F)C1`, 8.731%.
Consider `COc1ccc(OC)c(Sc2ncccc2C(=O)NCCSC)c1`, for which the “Percent Effect” value turned out to be -9.266%.
As to `O=C(NCc1ccccc1)[C@H]1C[C@@H]2CN(C(=O)NC3CCCC3)C[C@H]1O2`, the “Percent Effect” value was -33.72%.
For `OC1CCN(Cc2cc3c(cc2Br)OCCO3)CC1` the value was 5.885%; for `Cc1ccc(CSc2nc(N)cc(NCCS(=O)(=O)N(C)C)n2)cc1`, 52.28%; for `Cc1noc(C)c1CN1CCC2(CC1)NC(=O)CC2c1cnn(C)c1` (stereo not given), 47.68%.
Regarding `Cc1cc(C(N)=O)ccc1NC(=O)c1nc(N2CCCC2)ncc1Cl`, the “Percent Effect” value was found to be 105.8%.
`CCN1CCCC1CNC(=O)Cc1c(C)n[nH]c1-c1ccc(OC)cc1` (stereo not given): the “Percent Effect” value was 17.71%.
Under `CN(CCc1nccs1)C(=O)C1(C#N)CCCCC1` stands 25.08%; under `Cc1ccccc1CN1CCCN(S(=O)(=O)N(C)C2CCCCC2)CC1`, 58.2%; under `CC(C)N(C)S(=O)(=O)N(C)Cc1ccc2c(c1)OCO2`, -6.095%.
As to `Cc1cs/c(=N\C(=O)c2c3c(nc4onc(C)c24)CCC3)[nH]1`, the “Percent Effect” value is recorded as 37.19%.
For `FC(F)(F)c1cc(C2CCN(c3cnccn3)CC2)n2ccnc2n1` the value was 47.21%.
`Cc1cnn(CCNCc2csc(C)n2)c1`: the “Percent Effect” value was found to be 2.389%.
In the case of `Cc1cnn(CC2CCCN2CCCc2nc3ccccc3o2)c1` (stereo not given), the “Percent Effect” value was 32.71%.
On to `O=C(c1ccccn1)N1CCC(Oc2cccnc2)CC1`, for which the “Percent Effect” value was determined as -17.68%.
Under `COc1ccc(Cl)cc1S(=O)(=O)N(C)CC(N)=O` stands 28.08%; under `COc1ccc(Cl)cc1-c1nc(N)nc(N(C)C)n1`, 31.47%.

For the origin of these results see ChEMBL document CHEMBL3988442, “University of Dundee, Small-Polar-MMV Screening Library” (2021).
